Where “and” joins values, the source holds several entries; their conditions need not be identical. Equal entries are not always repeated. Records with an inconclusive call do not appear. A call without a number means that no potency is given here. Where a structure was tested more than once in an assay, its records may differ in their call. Calls of active or inactive are those of the source. The call rests on the fitted dose curve; in most records, active means well fitted inhibition curve with a large enough effect in the repeat runs; inconclusive means weak or mixed curves; inactive means no such curve, though single readings can be large or run the other way.
Biological target: Cytochrome P450 2D6 (Homo sapiens) (UniProt P10635)
Assay: Cytochrome P450 Family 2 Subfamily D Member 6 (CYP2D6) small molecule antagonists: luciferase reporter qHTS assay (AID 1671196); further: nearly all actives have a fitted effect of over 50% in size
Details: P450-Glo CYP2D6 enzyme assay, luciferin luminescence, 1 h; series mostly up to 115 µM
From the text: U.S. Tox21 Program National Center for Advancing Translational Sciences [NCATS] U.S. Environmental Protection Agency [EPA] National Institutes of Environmental Health Sciences [NIEHS] National Toxicology Program [NTP] U.S. Food and Drug Administration [FDA] Tox21 Assay Overview: Cytochrome P450 (CYP) enzymes are membrane-bound hemeproteins that play a key role in metabolism of drugs and xenobiotics. Evaluation of the effect of chemicals on CYP isozymes is useful to minimize the adverse drug reactions and toxicities in drug development process. Tox21 chemicals were tested for their effect on CYP enzyme activities by using P450-Glo (TM) screening systems (Promega Corporation, Madison, WI). These systems provide a luminescent method containing proluciferin substrates and are converted to luciferin products by CYP isozymes. The luciferin products formed are detected with a luciferin detection reagent, and the amount of light produced is proportional to CYP activity. P450-Glo (TM) CYP2D6 screening system (Catalog. No. V9890) was used to detect the compounds that interfere in CYP2D6 activity.
Tox21 Assay Protocol Summary: Two ul of enzyme-substrate mix was dispensed into medium binding white/solid 1536-well plates (Greiner Bio-One North America Inc., Monroe, NC) using a BioRaptr Flying Reagent Dispenser (FRD, Beckman Coulter, Brea, CA). […] The assay plates were incubated at room temperature for 10 min. Then 2 ul of NADPH regeneration solution was added to each well of the assay plates using an FRD and incubated at room temperature for 1 h. The reaction was stopped by adding 4 ul of detection reagent using an FRD and after 20 min incubation at room temperature the luminescence signal was measured using a ViewLux plate reader (Perkin Elmer, Shelton, CT). Data were expressed as relative luminescence units.
Potency means the concentration at half of the fitted maximal effect.

Chain of Cytochrome P450 2D6 (Homo sapiens) (P10635 whole entry, looked up): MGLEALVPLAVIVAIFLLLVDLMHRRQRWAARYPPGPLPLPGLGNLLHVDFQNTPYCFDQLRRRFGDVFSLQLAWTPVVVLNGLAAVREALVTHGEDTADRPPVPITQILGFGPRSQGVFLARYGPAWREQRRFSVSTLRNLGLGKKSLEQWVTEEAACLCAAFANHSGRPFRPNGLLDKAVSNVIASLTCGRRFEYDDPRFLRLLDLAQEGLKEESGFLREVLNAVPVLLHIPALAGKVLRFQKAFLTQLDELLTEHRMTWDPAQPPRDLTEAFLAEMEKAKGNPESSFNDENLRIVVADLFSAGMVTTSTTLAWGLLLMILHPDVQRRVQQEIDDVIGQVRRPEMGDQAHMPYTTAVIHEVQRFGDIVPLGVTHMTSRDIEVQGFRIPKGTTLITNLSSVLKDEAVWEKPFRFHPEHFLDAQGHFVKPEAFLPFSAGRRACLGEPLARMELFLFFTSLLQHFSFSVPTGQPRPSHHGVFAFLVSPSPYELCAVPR

Row | SMILES | Potency
1 | Cc1ccc(C)c(S(=O)(=O)O)c1 | 64.4 µM (active) and inactive
2 | Nc1cccc(C(F)(F)F)c1 | inactive
3 | CC(=O)OC(C)(C)C1CC=C(C)CC1 (stereo not given) | inactive
4 | Oc1ccc(Cc2ccccc2O)cc1 | inactive
5 | CCCCCCCCO | inactive
6 | CC(C)=CCC/C(C)=C/C=O | inactive
7 | CC/C=C(\C(=O)N[C@@H]1C(=O)N2C(C(=O)OCOC(=O)C(C)(C)C)=C(COC(N)=O)CS[C@H]12)c1csc(N)n1 | inactive
8 | CC(=O)CC(=O)N(C)C | inactive
9 | CC/C(C)=N/O | inactive
10 | COC(=O)/C=C\C(=O)OC | inactive
11 | COc1cc(NC(=O)CC(C)=O)c(OC)cc1Cl | 79.6 µM (active)
12 | Cc1cc(C)cc(O)c1 | inactive
13 | CCc1cccc(O)c1 | inactive
14 | CCCCCCCCCCCCCC(=O)O | inactive
15 | Cc1ccc(C(C)C)cc1 | inactive
16 | CC(=O)c1nccs1 | inactive
17 | CC[N+](CC)(CC(=O)Nc1c(C)cccc1C)Cc1ccccc1 | 11.2 nM (active) and inactive
18 | CC(=O)OCCC(C)C | inactive
19 | CN=C(NC#N)NCCSCc1nc[nH]c1C | 31.4 µM (active) and 15.5 µM (active)
20 | CC(C=O)Cc1ccc(C(C)(C)C)cc1 (stereo not given) | inactive

Row | SMILES | Potency
21 | O=c1c(O)c(-c2ccc(O)c(O)c2)oc2cc(O)cc(O)c12 | 63.4 µM (active) and inactive
22 | O=[N+]([O-])c1cc(C(F)(F)F)ccc1Cl | inactive
23 | COc1ccc2cc3[n+](cc2c1OC)CCc1cc2c(cc1-3)OCO2 | 180 nM (active) and 2.19 µM (active)
24 | Nc1nc(N)c2nc(-c3ccccc3)c(N)nc2n1 | 64 µM (active) and inactive
25 | COCN(COC)c1nc(N(COC)COC)nc(N(COC)COC)n1 | inactive
26 | CN1Cc2c(N)cccc2C(c2ccccc2)C1 (stereo not given) | 5.03 µM (active) and 12.3 µM (active)
27 | COc1c(Cl)ccc(Cl)c1C(=O)O | inactive
28 | CCCCCCCCC(=O)O | 34.4 µM (active) and inactive
29 | NC(=O)c1ncn([C@@H]2O[C@H](CO)[C@@H](O)[C@H]2O)n1 | inactive
30 | CCCOCC(C)O (stereo not given) | inactive
31 | COc1ccc([C@@H]2CC(=O)c3c(O)cc(O[C@@H]4O[C@H](CO[C@@H]5O[C@@H](C)[C@H](O)[C@@H](O)[C@H]5O)[C@@H](O)[C@H](O)[C@H]4O)cc3O2)cc1OC | inactive
32 | C[n+]1ccn(CCO)c1 | inactive
33 | OCc1ccc(Cl)cc1Cl | inactive
34 | CC(O)CNCC(C)O (stereo not given) | inactive
35 | NC(=O)NC(N)=O | inactive
36 | CN1CCCC1=O | inactive
37 | CCCOC(=O)NCCCN(C)C | inactive and 35.6 µM (active)
38 | CCc1cccc(CC)c1N | inactive
39 | CC(=O)Nc1ccc(CC(=O)O)cc1 | inactive
40 | C=C(C)CC(C)(C)C | inactive

From PubChem BioAssay (Tox21)
